Source: PubChem (several laboratories)
This excerpt belongs to a sample that is enriched for hits.
GIRK2 act – activators of NPY4-receptor-primed GIRK2 channels, summary, cell-based, HEK293, thallium flux | HEK293 GIRK2/NPY4 cells, thallium flux fluorescence | activation (% efficacy), % for hits at 37.5 µM | 34,000 tested, under 10 active | AID 1259324, 2017;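 active = primary screen hit, no activity in plain HEK293 cells, and in GIRK2-only cells above 5% efficacy rising with concentration; inactive = the rest, including fluorescent compounds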;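 note: efficacy is normalized control-subtracted fluorescence 15 s after thallium addition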
Target sequence (P48051 whole entry, looked up): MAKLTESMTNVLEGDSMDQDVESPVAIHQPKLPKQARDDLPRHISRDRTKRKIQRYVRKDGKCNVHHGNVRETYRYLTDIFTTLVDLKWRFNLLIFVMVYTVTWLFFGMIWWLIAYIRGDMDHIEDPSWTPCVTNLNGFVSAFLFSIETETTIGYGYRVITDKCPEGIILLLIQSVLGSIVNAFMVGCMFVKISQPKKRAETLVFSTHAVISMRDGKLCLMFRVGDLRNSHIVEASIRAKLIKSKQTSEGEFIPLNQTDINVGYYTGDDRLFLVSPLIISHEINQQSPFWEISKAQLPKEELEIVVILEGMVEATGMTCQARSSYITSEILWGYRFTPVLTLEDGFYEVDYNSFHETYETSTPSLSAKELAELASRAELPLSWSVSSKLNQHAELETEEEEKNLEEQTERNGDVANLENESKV
GluA2 TARP mod – modulators of GluA2-stargazin AMPA receptor complexes, primary screen, cell-based, membrane potential dye; Voltage-dependent calcium channel gamma-2 subunit (Mus musculus) + Glutamate receptor 2 …; HEK293 GluA2+stargazin, membrane potential dye (FDSS), glutamate EC50; hits were called plate by plate, in both directions; calls only at 30 µM; 40,000 compounds, 3.5% hits; AID 1259245, 2017;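 active = any of four per-well response measures lying three or more SD from its plate-wide compound average, in either direction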
* hit, by the source's call; i = inactive; nt = no result given; + = active, no number.

SMILES	GIRK2 act	GluA2 TARP mod
O=S(=O)(NC1CCCC(O)C1)c1c(F)cccc1F (stereo not given)	i	i
O=C(Cc1cc(-c2ccc(Cl)cc2)on1)N1CCCC1	i	i
O=S(=O)(c1cccc(C(F)(F)F)c1)N1CCC(Cc2ccccc2)CC1	nt	i
COCC(=O)N1CCCc2ccc(NC(=O)CCSc3ccccc3)cc21	i	+
CCS(=O)(=O)N1CCCc2cc(NS(=O)(=O)c3ccc(OC)cc3C)ccc21	nt	i
COC(=O)c1ccccc1NC1=C/C(=N/S(=O)(=O)c2ccc(F)cc2)c2ccccc2C1=O	nt	+
CC(C)n1c(=O)c2nscc2n(CC(=O)Nc2ccc3c(c2)OCCO3)c1=O	i	i
COC(=O)c1sccc1S(=O)(=O)N(CC(=O)Nc1cc(C)ccc1C)c1ccc(Cl)cc1	i	i
COC(=O)N1CCC(CNC(=O)C(=O)NCc2ccc(F)cc2)CC1	i	i
Cc1cc(C)c(NC(=O)C2(c3cccs3)CCOCC2)c(C)c1	i	i
CCn1nc(C)cc1C(=O)N(CCCN(C)C)c1nc2c(OC)ccc(Cl)c2s1	i	i
CCOc1ccc(C(C)(C)C)cc1S(=O)(=O)N1CCC(C(N)=O)CC1	nt	i
CC(c1ccccc1)n1c(C2CC(=O)N(Cc3ccccc3)C2)nc2ccccc21 (stereo not given)	nt	+
O=C(c1ccc([N+](=O)[O-])o1)N(C(=O)N1CCCCC1)c1ccc(Cl)cc1	nt	+
O=C(Nc1ccc2c(c1)CN(C(=O)C1CC1)CC2)c1cnc2ccccc2n1	i	i
Cc1cc(-c2nnc(NC(=O)c3ccc(SC(C)C)cc3)o2)nn1C	i	i
COc1ccc(CCNc2cc(C)nc3c(-c4ccccc4OC)cnn23)cc1OC	i	+
COc1ccc(N2CCCS2(=O)=O)cc1NC(=O)Nc1ccc(Cl)c(Cl)c1	i	i
COc1ccc(C)c2sc(N(CCN3CCOCC3)C(=O)c3ccc(Cl)s3)nc12	nt	+
Cc1cccc(NC(=O)Cn2c3ccccc3c3ncn(Cc4ccccc4)c(=O)c32)c1	i	nt
CCCCn1c(NCCCN2CCOCC2)nc2c1c(=O)[nH]c(=O)n2C	i	i
COC(=O)c1scc(-c2ccccc2)c1S(=O)(=O)N1CCN(c2ncccn2)CC1	nt	i
COc1cc(S(=O)(=O)Nc2cc(Cl)ccc2O)ccc1Cl	i	+
Cc1cc(C)c2c(n1)nn1c(NCCN3CCOCC3)cc(C)nc21	i	+
COc1cccc(C(=O)N(Cc2ccncc2)c2nc3c(C)ccc(C)c3s2)c1OC	i	i
SMILES	GIRK2 act	GluA2 TARP mod
O=C(C1CCCCC1)N1CCN(c2ccc(-c3ccncc3)nn2)CC1	i	i
N#Cc1ccccc1NC(=O)CCCS(=O)(=O)c1ccccc1	i	i
COc1ccc(C(CNC(=O)c2ccc3ccccc3c2)N2CCOCC2)cc1 (stereo not given)	nt	+
CSc1cccc2sc(NC(=O)Cc3ccc(S(C)(=O)=O)cc3)nc12	nt	i
CSc1nn(CC(=O)Nc2ccc3c(c2)OCO3)c(N)c1S(C)(=O)=O	i	i
O=C(NCC(O)C1CCCCC1)C(=O)Nc1ccccc1Cl (stereo not given)	i	nt
COc1ccc(CCS(=O)(=O)NCC2CCN(c3ncccn3)CC2)cc1	i	i
CCOc1ccc(-n2nnnc2SC(C)C(=O)Nc2ccccc2C)cc1 (stereo not given)	nt	i
CC(C(=O)Nc1nc2ccccc2s1)N1C(=O)c2ccccc2S1(=O)=O (stereo not given)	nt	+
CCC(CC)C(=O)NCCNc1ccc(Nc2cccc(C)n2)nn1	i	+
O=C(Nc1nnc(Cc2cccs2)o1)c1ccccc1	i	i
Cc1n[nH]c(C)c1S(=O)(=O)N1CCN(c2ccc3nnc(C4CC4)n3n2)CC1	i	+
CCCn1c(=O)c2c(nc3n2CC(C)CN3c2ccccc2OC)n(C)c1=O (stereo not given)	nt	+
CCOC(=O)N1CCN(C(=O)c2nn(-c3ccc(F)cc3)cc2OCC)CC1	i	i
Cc1nccn1CC1CCN(S(=O)(=O)c2cccs2)CC1	i	i
Cc1ccc2nc3c(cc(C(=O)NCC4COc5ccccc5O4)n3C)c(=O)n2c1 (stereo not given)	i	i
CCOC(=O)c1ccc(NC(=O)CCl)cc1	i	i
Cn1c(=O)c2cc(C(=O)NCCCCO)sc2n(C)c1=O	i	+
COc1ccc(Nc2cc(C)nc(N3CCN(C(=O)C4CCCC4)CC3)n2)cc1	i	+
